MITF primary – inhibitors of human MITF. O75030. AlphaScreen MITF homodimerization, bead proximity signal. inhibition, % at 2.6 µM. hit rate 0.91% among 650,000; in the data active means inhibition above about 50%;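 further: 0% = vehicle wells with protein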
FBW7 act – human FBW7 E3 ligase activation, primary screen | Q969H0 | AlphaScreen FBW7–phospho-cyclin E peptide binding, activator screen | normalized activity (activation), % at 26.1 µM | hit rate 0.13% among 650,000; in the data active means normalized activity above about 1.9%;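 further: purified mutant Fbw7 with reduced substrate affinity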
GPR151 ag – human GPR151 activation | PathHunter beta-arrestin GPR151 cells, luminescence | activation, % at 11.2 µM | hit rate 1% among 650,000 | AID 1508602; in the data active means activation above about 4.9%;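 further: 0% = median of compound wells and 100% = cells with positive control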
Target sequence (Q8TDV0 whole entry, looked up): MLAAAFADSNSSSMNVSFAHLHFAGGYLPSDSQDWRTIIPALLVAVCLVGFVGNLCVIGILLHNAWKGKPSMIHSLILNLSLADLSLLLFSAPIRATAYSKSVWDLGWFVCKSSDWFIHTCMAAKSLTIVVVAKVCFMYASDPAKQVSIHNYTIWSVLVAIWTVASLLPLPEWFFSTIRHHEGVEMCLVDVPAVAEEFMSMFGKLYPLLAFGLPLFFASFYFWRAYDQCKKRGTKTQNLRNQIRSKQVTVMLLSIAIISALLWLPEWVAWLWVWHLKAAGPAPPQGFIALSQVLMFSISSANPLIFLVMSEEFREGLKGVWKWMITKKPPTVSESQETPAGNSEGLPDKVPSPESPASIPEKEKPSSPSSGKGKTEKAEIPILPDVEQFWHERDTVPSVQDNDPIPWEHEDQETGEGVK
TEAD-YAP inh – TEAD-YAP interaction inhibition; inhibition, % at 9.12 µM; hit rate 1.4% among 640,000; HEK-TIYL cells, TEAD-Gal4/YAP UAS-luciferase luminescence; in the data active means inhibition above about 32%;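 further: 0% = median of test compound wells and 100% = reference inhibitor wells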
GPR151 conf act – human GPR151 activation, confirmation screen | AID 1508609 | shares compounds with GPR151 ag | GPR151 PathHunter beta-arrestin cells, luminescence, 90 min; % of EA-reagent control over plate median | activation, % at 11.2 µM | 6,700 tested, under 10 active;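 active means mean percent activation across replicates above the confirmation screen cutoff of 4.91%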
GPR119 ag – GPR119 activation, counter-screen for GPR151 activators; GPR119 PathHunter beta-arrestin cells, luminescence, 90 min; 0 = compound-well median, 100 = enzyme-acceptor control; shares compounds with GPR151 ag; hit rate 0.3% among 6,700; activation, % at 11.2 µM;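 active means mean percent activation in the counterscreen above 29.09%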;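 further: counterscreen on off-target GPR119 to flag nonselective hits from the GPR151 activator screen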
* hit, by the source's call. Most compounds without a hit are left out; they make up all but 3.5% or so of the library.

O=C(COC(=O)c1ccc2c(c1)C(=O)N(c1cccc(Cl)c1)C2=O)c1ccc([N+](=O)[O-])cc1 was read as MITF primary 1, FBW7 act 0, GPR151 ag 0 and TEAD-YAP inh 3.
CN1C(=O)/C(=C2/Sc3ccccc3N2C)SC1=Nc1ccc(O)cc1 was read as MITF primary 9, FBW7 act 0, GPR151 ag 6.4*, TEAD-YAP inh -21, GPR151 conf act 0 and GPR119 ag -8.
For CC(C)CCNC(=O)c1c(O)c2cccc3c2n(c1=O)CC3 the results were MITF primary 1, FBW7 act 0, GPR151 ag 7.0*, TEAD-YAP inh -2, GPR151 conf act 0 and GPR119 ag -11.
For COC(=O)COc1ccc(S(=O)(=O)NCCC2=CCCCC2)cc1C the results were MITF primary 2, FBW7 act 0, GPR151 ag 30*, TEAD-YAP inh -1, GPR151 conf act 0 and GPR119 ag 2.
COc1cc(C(=O)Nc2cccc([N+](=O)[O-])c2)cc(OC)c1OC was read as MITF primary 11, FBW7 act 0, GPR151 ag 1 and TEAD-YAP inh -1.
`N#C/C(=C\Nc1ccccc1F)c1nc(-c2cc3cc([N+](=O)[O-])ccc3oc2=O)cs1` gave MITF primary 2, FBW7 act 0, GPR151 ag 11*, TEAD-YAP inh 0, GPR151 conf act 0 and GPR119 ag 10.
Screening Cc1ccc(CN2CCNC(=O)C2CC(=O)N2CCC(O)(c3ccccn3)CC2)o1 (configuration not stated) returned MITF primary 11, FBW7 act 0, GPR151 ag 1 and TEAD-YAP inh -1.
`CCOc1ccc(NC2SC(=O)N(c3ccc(C)cc3)C2=O)cc1` (configuration not stated) gave MITF primary 2, FBW7 act 0, GPR151 ag -1 and TEAD-YAP inh 5.
CCCOc1ccc(C(N)=O)cc1OC was read as MITF primary 21, FBW7 act 0, GPR151 ag 5.6*, TEAD-YAP inh 4, GPR151 conf act 1 and GPR119 ag 7.
Screening CCOC(=O)CN1C(=O)N[C@@H](c2ccc(Br)cc2)C(C(=O)OC)=C1C returned MITF primary 13, FBW7 act 1, GPR151 ag 5.0*, GPR151 conf act 1 and GPR119 ag 14.
`N#CCOc1ccc2c(=O)c(Oc3ccccc3Cl)coc2c1` gave MITF primary 8, FBW7 act 0, GPR151 ag 5.6*, TEAD-YAP inh 7, GPR151 conf act 1 and GPR119 ag 19.
Screening Cc1ccccc1NC(=O)NC1(C(=O)N2CCN3CCCC3C2)CCCCC1 (configuration not stated) returned MITF primary 0, FBW7 act 0, GPR151 ag 12*, TEAD-YAP inh -1, GPR151 conf act 0 and GPR119 ag -1.
Screening COC(=O)c1c(NC(=O)c2cc(-c3ccc(CC(C)C)cc3)nc3ccccc23)sc(C)c1-c1ccccc1 returned MITF primary 14, FBW7 act 1, GPR151 ag 5.1*, TEAD-YAP inh 4, GPR151 conf act 2 and GPR119 ag 17.
Screening COc1ccc(-c2cc(C(F)(F)F)n3nc(C(=O)Nc4ccc(F)c(Cl)c4)c(Cl)c3n2)cc1 returned MITF primary -8, FBW7 act 0, GPR151 ag 3 and TEAD-YAP inh -11.
Oc1ccccc1/C=N/Nc1ccc(-n2ccnc2)nn1 was read as MITF primary 16, FBW7 act 0, GPR151 ag 2 and TEAD-YAP inh 11.
`Cc1cccc(NC(=O)CCC2CCN(C(=O)CSc3nncn3C)CC2)c1` gave MITF primary 1, FBW7 act 0, GPR151 ag -2 and TEAD-YAP inh -1.

Screening results (PubChem BioAssay)
